Experimental findings from PubChem BioAssay (NCI) are described below.

This is part of a sample that, as a whole, favours compounds with a hit. Of some 83,000 tested, about 20% had one in any assay.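 How to read the values: 0–100, growth inhibition (40 = 60% inhibited); 0, no net growth; -100 to 0, cell death (-40 = 40% of starting cells died; -100 = all dead).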 Values without a mark were called inactive. Calls of active or inactive are those of the source. How the source made its calls: active means growth percent below 10; inactive means the rest.

The subject of the test is HL-60(TB) leukemia. The test can be described thus: NCI-60 one-dose screen, 48 h (100 = growth as untreated, 0 = no growth, -100 = all killed). The note with it: 10 µM unless noted.
Regarding `O=c1cc(Cl)nc2ccccn12`, the growth was 92.9%.
With `COc1ccc(Oc2nc(NC3CCCC3)nc(Sc3ccc(OC)cc3)n2)cc1`, the growth was 48.3%.
The same measure for `COc1ccc(-c2cc(-c3cc(-c4ccc(OC)cc4)nc(N)n3)nc(N)n2)cc1`: 83.6%; for `N#C/C(=C\c1cccc2cnccc12)n1nnc2cccc(F)c21`: 1.65% (active).
Turning to `CCN1CCC(CCOC)(CN2c3ccccc3Sc3ccc(Cl)cc32)C1` (stereo not given), the growth was 58.5%.
As to `Oc1ccc(N=Nc2nccs2)c(O)c1`, the growth was 5.98% (active).
`OCc1ccccn1`: the growth was 102%.
With `CC(=O)NCCSC(=O)C(=O)SCCNC(C)=O` the figure was 83.6%.
With `CCN1C(=O)N(CC)C2C1NN=c1s/c(=C\c3ccc(C(F)(F)F)cc3)c(=O)n12` (stereo not given), the growth is -49.2% (active).
The same measure for `COC1=CC(c2ccc[nH]2)=N/C1=C\c1[nH]c(C)c(C(=O)OC(C)C)c1C`: 2.29% (active); for `CCCSc1ccc2nc(NC(=O)OC)[nH]c2c1`: 7.7% (active); for `Cc1ccc(C)n1-c1ccccc1-n1c(C)ccc1C`: 82.2%.
The same measure for `Cn1c2ccccc2c2nn(Cc3ccccc3)c(=O)nc21`: 110%; for `CCCC(=O)NNc1[nH]c(-c2cc(OC)c(OC)c(OC)c2)cc1C(=O)OCC`: -11.1% (active); for `COc1ccc(/C=C2\N=C(c3ccccc3)N(c3cc(OC)c(OC)cc3C(=O)N3N=C(C)CC3=O)C2=O)cc1`: 107%.
On to `O=C(/C=C\c1ccc(O)cc1)c1ccccc1`, for which the growth is 71.9%.
Turning to `OC1OC(COC(c2ccccc2)(c2ccccc2)c2ccccc2)C(O)C(O)C1O` (stereo not given), the growth was 97.4%.
With `Cc1cc(N2CCCCCC2)nc(NC2CCCC(Nc3ccnc4cc(Cl)ccc34)C2)n1` (stereo not given) the figure was -71.3% (active); with `Cc1cc2c(c(C)n1)CN(C(=O)Nc1nc(-c3cncs3)ccc1N)C2`, 139%.
With `COP(=O)(OC)/C(=N\NS(=O)(=O)c1ccc(C)cc1)c1ccccc1` the figure was 100%; with `CCCC(c1nnnn1C1CCCCC1)N1CCN(C(=O)c2ccco2)CC1` (stereo not given), 12.6%; with `CCC(=O)c1c(C)[nH]c(C)c1C`, 92.8%.
The same measure for `O=c1nc(NO)[nH]c(=O)n1Cc1ccccc1`: 105%; for `CN(C)c1ccc([C@@H](C(=O)Nc2cccc([N+](=O)[O-])c2)N(C(=O)c2cc3ccccc3[nH]2)c2cccc([N+](=O)[O-])c2)cc1`: 97.8%.
Take `Cc1[nH]c2ccc(F)cc2c1CCNC(=O)C1CCN(C(=O)c2ccc(-c3ccccc3)cc2)CC1`: the growth is 55.3%.
The same measure for `O=C1C2=C(Nc3cc(Cl)ccc3N2)OC1c1c[nH]c2ccc(COc3ccccc3)cc12` (stereo not given): 81.6%.
The same measure for `COc1cccc(NCc2nnc(Nc3ccc(Cl)cc3)c3ccccc23)c1`: -27.1% (active).
The same measure for `COc1ccc(/C(=C2\O[C@@H]([C@H]3COC(C)(C)O3)[C@H]3OC(C)(C)O[C@@H]23)c2cc(OC)c(OC)c(OC)c2)cc1O`: 20.7%; for `CCOC(=O)c1c2ncccc2n2c(=O)n(-c3ccc(Cl)cc3)nnc12`: 80.5%; for `COc1ccc2c(c1)C(=Nc1cc(OC)c(OC)c(OC)c1)C(=O)N2`: 96.1%.
In the case of `CC(C)Cc1nc(Nc2ccccc2)[nH]c(=O)c1C#N`, the growth is 57.7%.
The same measure for `CC(C)(C)CC(C)(C)Nc1c(-c2c(O)c3ccccc3oc2=O)nc2sccn12`: 99.7%; for `COc1cc(C2CC(c3ccc(Cl)cc3)=NN2C(C)=O)ccc1Oc1nc2c(c(=O)n(C)c(=O)n2C)n1C` (stereo not given): 94.2%.
With `Cc1nccc2c3ccc(OCc4cn(-c5ccccc5)nn4)cc3n(CCCc3ccccc3)c12`, the growth is 30.1%.
With `COc1ccc2[nH]c(=O)c(CNc3ccc(Nc4nccc(-c5ccc(Cl)cc5)n4)cc3)cc2c1` the figure was 78.2%.
Turning to `CCOC(=O)COc1ccc2c(c1)O/C(=C\c1ccc(O)cc1)C2=O`, the growth is 112%.
The same measure for `COC(=O)c1nc(N)nc(C(=O)OC)c1C(=O)c1ccc(F)cc1`: 115%; for `NC1(N2SC(S)=C3CCCC=C32)CCCCC1`: 89.6%.
The same measure for `O=C1CCC23OC(C(O)c4ccccc4N12)C1C(Br)=NOC13` (stereo not given): 96%; for `CC(=O)Nc1cc(C)ccc1C`: 100%.
